“And” between values parts separate entries of the source, which are not always exact repeats. Equal entries are not always repeated. Results filed as inconclusive are left out. Some compounds were tested as several samples or in several runs, with calls that do not always agree. The source made the active and inactive calls. The calls were made as follows, unless noted: active = hit-call score of the fitted dose curve at least 0.9, where 1 is the maximum; inactive = score below 0.9.
Assays:
[1] = BSK_4H_Eotaxin3: BioMAP Diversity Plus: 4H Assay for Eotaxin 3 Biomarker Activity (AID 2283000); details: primary human endothelial cells (HUVEC); actives raise or lower the signal
In short: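 Human umbilical vein endothelial cells (BSK_4H system) dosed with test chemical; Eotaxin-3 (CCL26) measured by ELISA 24 h after dosing. Bidirectional curve fitting relative to DMSO negative control as baseline.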

[2] = target: human Peroxisome Proliferator-activated Receptor alpha (PPARa), PPARA (gene 5465) (UniProt Q07869); test: ATG_PPARa_TRANS: Attagene TRANS-FACTORIAL HepG2 Assay for human Peroxisome Proliferator-activated Receptor alpha (PPARa) (AID 2283001; active = hit-call score of the fitted dose curve at least 0.9, where 1 is the maximum;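 as to AC50: potency for gain of reporter signal over DMSO so agonist or activator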)
In short: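 HepG2 cells transiently transfected with multiplexed GAL4-UAS reporter units and chimeric NR-Gal4 constructs were dosed for 24 h. Reporter mRNA was measured by RT-PCR with fluorescent labelling and capillary electrophoresis; gain of signal fitted against DMSO.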

[3] = target: human Peroxisome Proliferator-activated Receptor delta (PPARd), PPARD (gene 5467) (UniProt Q03181); test: ATG_PPARd_TRANS: Attagene TRANS-FACTORIAL HepG2 Assay for human Peroxisome Proliferator-activated Receptor delta (PPARd) (AID 2283002; active = hit-call score of the fitted dose curve at least 0.9, where 1 is the maximum)
In short: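 Multiplexed trans-activation format: HepG2 liver cells expressing exogenous NR-Gal4 chimeras and GAL4-UAS reporters were exposed for 24 h. Reporter mRNA was detected by RT-PCR with capillary electrophoresis fluorescence; activity fitted as gain of signal relative to DMSO.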

[4] = read-out: Intercellular Adhesion Molecule 1 (ICAM1), ICAM1 (gene 3383); test: BSK_3C_ICAM1: BioMAP Diversity Plus: 3C Assay for Intercellular Adhesion Molecule 1 (ICAM1) Biomarker Activity (AID 2283003); details: primary human endothelial cells (HUVEC); actives raise or lower the signal
In short: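 Primary human umbilical vein endothelial cells in the BioMAP 3C system were exposed to chemicals for 24 h, then ICAM-1 was quantified by ELISA. Activity was fitted bidirectionally against the DMSO negative control baseline.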

[5] = target: Retinoic acid receptor alpha (Homo sapiens) (UniProt P10276); test: ATG_RARa_TRANS: Attagene TRANS-FACTORIAL HepG2 Assay for human Retinoic Acid Receptor alpha (RARa) (AID 2283005; active = hit-call score of the fitted dose curve at least 0.9, where 1 is the maximum)
In short: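 HepG2 cells transiently transfected with multiple reporter units expressing chimeric RARα-GAL4 fusion, with GAL4-UAS-driven reporters. After 24 h compound exposure, reporter mRNA induction quantified by RT-PCR and capillary electrophoresis with fluorescent labeling; gain-of-signal fitted relative to DMSO control.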

[6] = BSK_3C_Proliferation: Cell Proliferation Assessment in the BioMAP Diversity Plus: 3C Assay (AID 2283006); details: primary human endothelial cells (HUVEC);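 as to AC50: potency may reflect either rise or fall in cell number versus DMSO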
In short: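 Human umbilical vein endothelial cells were grown sub-confluent and exposed to chemical for 48 h, then fixed with 10% TCA and stained with 0.1% sulforhodamine B; absorbance at 560 nm gave relative cell number, fitted bidirectionally against DMSO baseline.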

[7] = target: Peroxisome proliferator-activated receptor gamma (Homo sapiens) (UniProt P37231); test: ATG_PPARg_TRANS: Attagene TRANS-FACTORIAL HepG2 Assay for human Peroxisome Proliferator-activated Receptor-gamma (PPARg) (AID 2283007; active = hit-call score of the fitted dose curve at least 0.9, where 1 is the maximum)
In short: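 Multiplexed reporter transcription units in HepG2, 24 h dosing, reporter transcripts quantified by fluorescent RT-PCR and capillary electrophoresis. Increase over DMSO scored.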

[8] = target: Nuclear receptor subfamily 1 group I member 2 (Homo sapiens) (UniProt O75469); test: ATG_PXR_TRANS: Attagene TRANS-FACTORIAL HepG2 Assay for human Pregnane X Receptor (PXR) (AID 2283008; active = hit-call score of the fitted dose curve at least 0.9, where 1 is the maximum)
In short: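 HepG2 cells transiently transfected with multiple reporter units, here a PXR-GAL4 chimera driving a GAL4-UAS reporter; 24 h compound exposure. Reporter mRNA measured by RT-PCR, FAM labelling and capillary electrophoresis; gain of signal fitted against DMSO baseline.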

[9] = target: human RAR-related Orphan Receptor beta (RORb), RORB (gene 6096) (UniProt Q92753); test: ATG_RORb_TRANS: Attagene TRANS-FACTORIAL HepG2 Assay for human RAR-related Orphan Receptor beta (RORb) (AID 2283010; active = hit-call score of the fitted dose curve at least 0.9, where 1 is the maximum)
In short: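 HepG2 cells were transiently transfected with multiplexed GAL4-UAS reporter units expressing chimeric nuclear receptor–GAL4 proteins, then dosed for 24 h. Reporter mRNA was quantified by RT-PCR with fluorescent labelling and capillary electrophoresis; gain of signal was fitted relative to DMSO.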

[10] = target: Retinoic acid receptor RXR-alpha (Homo sapiens) (UniProt P19793); test: ATG_RXRa_TRANS: Attagene TRANS-FACTORIAL HepG2 Assay for human Retinoid X Receptor alpha (RXRa) (AID 2283012; active = hit-call score of the fitted dose curve at least 0.9, where 1 is the maximum)
In short: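 HepG2 cells transiently transfected with multiplexed GAL4-UAS reporter units and chimeric NR-GAL4 fusions, dosed 24 h. Reporter mRNA measured by RT-PCR, FAM labelling, HpaI digestion and capillary electrophoresis; gain-of-signal fitted relative to DMSO baseline.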

[11] = target: human Thyroid Receptor alpha (THRa1), THRA (gene 7067) (UniProt P10827); test: ATG_THRa1_TRANS: Attagene TRANS-FACTORIAL HepG2 Assay for human Thyroid Receptor alpha (THRa1) (AID 2283014; active = hit-call score of the fitted dose curve at least 0.9, where 1 is the maximum)
In short: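 Transcripts from GAL4-UAS-driven reporters, measured after 24 h compound exposure by RT-PCR plus capillary electrophoresis of 6-FAM-labeled fragments, were fitted for gain of signal relative to DMSO. Cells: transiently transfected HepG2 expressing NR-Gal4 chimeras.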

[12] = read-out: E-selectin (Homo sapiens) (UniProt P16581); test: BSK_3C_Eselectin: BioMAP Diversity Plus: 3C Assay for Eselectin Biomarker Activity (AID 2283015); details: primary human endothelial cells (HUVEC); actives raise or lower the signal
In short: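 E-selectin ELISA readout, fitted bidirectionally relative to DMSO, taken 24 h post-dosing in HUVEC cultures of the 3C system. Overt cytotoxicity tracked with sulforhodamine B staining of parallel wells.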

[13] = read-out: Interleukin-1 alpha (IL1a), IL1A (gene 3552); test: BSK_BE3C_IL1a: BioMAP Diversity Plus: BE3C Assay for Interleukin-1 alpha (IL1a) Biomarker Activity (AID 2283016); details: primary human bronchial epithelial cells; actives raise or lower the signal
In short: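 Human primary bronchial epithelial cells (BE3C system) were dosed with compound and IL-1a measured by ELISA 24 h later. Activity was fitted bidirectionally against DMSO baseline; cytotoxicity was tracked in parallel cultures by SRB total-protein staining.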

[14] = read-out: Monocyte Chemoattractant Protein-1 (MCP1), CCL2 (gene 6347); test: BSK_3C_MCP1: BioMAP Diversity Plus: 3C Assay for Monocyte Chemoattractant Protein-1 (MCP1) Biomarker Activity (AID 2283017); details: primary human endothelial cells (HUVEC); actives raise or lower the signal
In short: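 MCP-1 was measured by ELISA 24 h after dosing in primary HUVEC 3C cultures and fitted in both directions relative to DMSO; cytotoxicity was checked by SRB total-protein staining in parallel wells.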

[15] = read-out: Monocyte Chemoattractant Protein-1 (MCP1), CCL2 (gene 6347); test: BSK_4H_MCP1: BioMAP Diversity Plus: 4H Assay for Monocyte Chemoattractant Protein-1 (MCP1) Biomarker Activity (AID 2283018); details: primary human endothelial cells (HUVEC); actives raise or lower the signal
In short: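 Human umbilical vein endothelial cells (4H system) dosed with chemical; MCP-1 measured by ELISA 24 h after dosing. Bidirectional curve fitting against DMSO negative control as baseline; parallel SRB total-protein staining tracks overt cytotoxicity.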

[16] = read-out: Human Leukocyte Antigen - DR isotype (HLADR), HLA-DRA (gene 3122); test: BSK_3C_HLADR: BioMAP Diversity Plus: 3C Assay for Human Leukocyte Antigen - DR isotype (HLADR) Biomarker Activity (AID 2283019); details: primary human endothelial cells (HUVEC); actives raise or lower the signal
In short: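 Bidirectional fitting against DMSO was applied to the HLA-DR ELISA signal from human umbilical vein endothelial cells, 24 h post-dose. Cytotoxicity came from parallel SRB total-protein staining; 3C proliferation was counted by SRB at 48 h.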

[17] = target: human Retinoic Acid Receptor gamma (RARg), RARG (gene 5916) (UniProt P13631); test: ATG_RARg_TRANS: Attagene TRANS-FACTORIAL HepG2 Assay for human Retinoic Acid Receptor gamma (RARg) (AID 2283009; active = hit-call score of the fitted dose curve at least 0.9, where 1 is the maximum)
In short: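 HepG2 cells transiently transfected with multiplexed reporter units expressing chimeric RARg-GAL4 and GAL4-UAS-driven reporters; 24 h compound exposure. Reporter mRNA quantified by RT-PCR with fluorescent labelling and capillary electrophoresis; gain-of-signal fitted relative to DMSO baseline.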

[18] = target: human Retinoid X Receptor beta (RXRb), RXRB (gene 6257) (UniProt P28702); test: ATG_RXRb_TRANS: Attagene TRANS-FACTORIAL HepG2 Assay for human Retinoid X Receptor beta (RXRb) (AID 2283013; active = hit-call score of the fitted dose curve at least 0.9, where 1 is the maximum)
In short: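 HepG2 cells transiently transfected with multiplexed reporter units driven by GAL4-UAS and exogenous chimeric NR-Gal4 proteins; treated 24 h. Reporter mRNA measured by RT-PCR, 6-FAM labelling and capillary electrophoresis; gain-of-signal fitted versus DMSO baseline.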

[19] = target: human Retinoic Acid Receptor beta (RARb), RARB (gene 5915) (UniProt P10826); test: ATG_RARb_TRANS: Attagene TRANS-FACTORIAL HepG2 Assay for human Retinoic Acid Receptor beta (AID 2283004; active = hit-call score of the fitted dose curve at least 0.9, where 1 is the maximum)
In short: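 Induction of reporter mRNA from a chimeric RARb-Gal4 construct was measured by RT-PCR, FAM labelling, HpaI digestion and capillary electrophoresis. Measurements followed 24 h compound treatment of transiently transfected human HepG2 liver cells, with DMSO as baseline.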

[20] = target: human RAR-related Orphan Receptor gamma (RORg), RORC (gene 6097) (UniProt P51449); test: ATG_RORg_TRANS: Attagene TRANS-FACTORIAL HepG2 Assay for human RAR-related Orphan Receptor gamma (RORg) (AID 2283011; active = hit-call score of the fitted dose curve at least 0.9, where 1 is the maximum)
In short: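 Reporter transcripts from a transfected RORg-GAL4 chimera in HepG2 cells were quantified 24 h after dosing by RT-PCR, 6-FAM labelling, HpaI digestion and capillary electrophoresis; increases over DMSO baseline were fitted.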

Measured: AC50

Chain of E-selectin (Homo sapiens) (P16581 whole entry, looked up): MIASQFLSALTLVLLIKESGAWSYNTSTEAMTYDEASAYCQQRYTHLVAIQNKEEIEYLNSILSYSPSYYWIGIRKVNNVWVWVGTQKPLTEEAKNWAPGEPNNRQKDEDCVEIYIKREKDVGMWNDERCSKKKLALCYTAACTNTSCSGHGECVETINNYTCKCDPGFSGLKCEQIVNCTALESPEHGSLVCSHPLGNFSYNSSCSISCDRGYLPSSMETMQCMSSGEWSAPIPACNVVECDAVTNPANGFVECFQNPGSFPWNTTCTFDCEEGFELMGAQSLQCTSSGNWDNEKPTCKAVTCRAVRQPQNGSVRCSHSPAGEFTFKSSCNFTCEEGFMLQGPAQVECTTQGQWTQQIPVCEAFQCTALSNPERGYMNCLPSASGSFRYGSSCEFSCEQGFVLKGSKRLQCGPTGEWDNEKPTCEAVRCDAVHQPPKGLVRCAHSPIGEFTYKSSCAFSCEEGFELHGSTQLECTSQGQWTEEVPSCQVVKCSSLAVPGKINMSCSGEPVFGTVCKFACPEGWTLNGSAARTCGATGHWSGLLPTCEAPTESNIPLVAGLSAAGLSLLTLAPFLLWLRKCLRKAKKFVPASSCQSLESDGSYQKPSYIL
Chain of Peroxisome proliferator-activated receptor gamma (Homo sapiens) (P37231 whole entry, looked up): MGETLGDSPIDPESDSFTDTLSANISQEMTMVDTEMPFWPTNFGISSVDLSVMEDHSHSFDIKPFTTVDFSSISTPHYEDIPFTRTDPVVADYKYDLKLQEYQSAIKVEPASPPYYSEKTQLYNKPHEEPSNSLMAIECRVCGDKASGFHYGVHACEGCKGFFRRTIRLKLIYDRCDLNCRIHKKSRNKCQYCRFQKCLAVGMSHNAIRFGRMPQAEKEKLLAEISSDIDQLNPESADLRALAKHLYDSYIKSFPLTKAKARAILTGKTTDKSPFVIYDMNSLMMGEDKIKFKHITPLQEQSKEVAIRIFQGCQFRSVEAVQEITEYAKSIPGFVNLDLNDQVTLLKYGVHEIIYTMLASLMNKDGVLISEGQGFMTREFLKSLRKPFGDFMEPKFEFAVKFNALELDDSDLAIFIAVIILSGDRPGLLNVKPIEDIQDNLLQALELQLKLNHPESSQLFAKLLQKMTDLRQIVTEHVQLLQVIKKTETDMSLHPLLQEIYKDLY
Chain of Retinoic acid receptor RXR-alpha (Homo sapiens) (P19793 whole entry, looked up, the tested form may be a part): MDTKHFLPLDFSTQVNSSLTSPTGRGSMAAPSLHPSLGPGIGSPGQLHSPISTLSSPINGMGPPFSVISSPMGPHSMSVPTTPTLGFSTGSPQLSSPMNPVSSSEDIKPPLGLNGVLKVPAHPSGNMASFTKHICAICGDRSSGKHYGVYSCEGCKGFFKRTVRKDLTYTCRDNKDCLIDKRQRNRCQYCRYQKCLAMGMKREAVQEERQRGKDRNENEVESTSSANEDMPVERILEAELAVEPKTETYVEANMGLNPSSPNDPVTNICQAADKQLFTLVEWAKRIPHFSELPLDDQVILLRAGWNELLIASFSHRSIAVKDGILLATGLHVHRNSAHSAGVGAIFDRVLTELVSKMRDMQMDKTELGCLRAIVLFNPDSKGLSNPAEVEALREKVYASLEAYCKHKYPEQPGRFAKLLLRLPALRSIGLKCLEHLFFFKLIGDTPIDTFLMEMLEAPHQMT
Chain of human Peroxisome Proliferator-activated Receptor alpha (PPARa), PPARA (gene 5465) (Q07869 whole entry, looked up, the tested form may be a part): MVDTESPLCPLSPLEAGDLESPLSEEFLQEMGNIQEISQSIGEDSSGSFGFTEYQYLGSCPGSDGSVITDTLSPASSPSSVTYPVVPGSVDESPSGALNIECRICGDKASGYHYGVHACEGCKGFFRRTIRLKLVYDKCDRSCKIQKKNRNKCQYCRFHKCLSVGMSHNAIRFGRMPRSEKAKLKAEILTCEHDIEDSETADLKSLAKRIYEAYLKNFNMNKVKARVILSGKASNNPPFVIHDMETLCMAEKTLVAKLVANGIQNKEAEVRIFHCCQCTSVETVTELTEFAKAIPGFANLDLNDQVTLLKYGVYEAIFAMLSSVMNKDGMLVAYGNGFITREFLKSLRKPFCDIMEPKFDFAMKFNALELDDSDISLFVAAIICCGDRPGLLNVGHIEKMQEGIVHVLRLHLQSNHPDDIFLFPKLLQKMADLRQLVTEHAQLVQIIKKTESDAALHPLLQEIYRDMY
Chain of human RAR-related Orphan Receptor gamma (RORg), RORC (gene 6097) (P51449 whole entry, looked up, the tested form may be a part): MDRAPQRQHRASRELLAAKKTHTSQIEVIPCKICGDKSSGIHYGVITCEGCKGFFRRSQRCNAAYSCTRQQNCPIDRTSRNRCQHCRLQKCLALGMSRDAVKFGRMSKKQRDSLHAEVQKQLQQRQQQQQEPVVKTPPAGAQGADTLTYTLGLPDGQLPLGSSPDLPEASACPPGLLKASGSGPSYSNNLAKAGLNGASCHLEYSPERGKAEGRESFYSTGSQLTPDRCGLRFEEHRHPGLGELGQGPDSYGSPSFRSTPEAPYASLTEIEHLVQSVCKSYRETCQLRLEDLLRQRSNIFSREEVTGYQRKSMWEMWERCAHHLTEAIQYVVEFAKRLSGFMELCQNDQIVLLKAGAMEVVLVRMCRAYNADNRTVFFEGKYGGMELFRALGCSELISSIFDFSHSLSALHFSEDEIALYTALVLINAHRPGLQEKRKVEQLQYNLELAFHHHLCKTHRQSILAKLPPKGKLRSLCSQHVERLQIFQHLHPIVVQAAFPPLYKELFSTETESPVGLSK
Chain of human Retinoic Acid Receptor gamma (RARg), RARG (gene 5916) (P13631 whole entry, looked up, the tested form may be a part): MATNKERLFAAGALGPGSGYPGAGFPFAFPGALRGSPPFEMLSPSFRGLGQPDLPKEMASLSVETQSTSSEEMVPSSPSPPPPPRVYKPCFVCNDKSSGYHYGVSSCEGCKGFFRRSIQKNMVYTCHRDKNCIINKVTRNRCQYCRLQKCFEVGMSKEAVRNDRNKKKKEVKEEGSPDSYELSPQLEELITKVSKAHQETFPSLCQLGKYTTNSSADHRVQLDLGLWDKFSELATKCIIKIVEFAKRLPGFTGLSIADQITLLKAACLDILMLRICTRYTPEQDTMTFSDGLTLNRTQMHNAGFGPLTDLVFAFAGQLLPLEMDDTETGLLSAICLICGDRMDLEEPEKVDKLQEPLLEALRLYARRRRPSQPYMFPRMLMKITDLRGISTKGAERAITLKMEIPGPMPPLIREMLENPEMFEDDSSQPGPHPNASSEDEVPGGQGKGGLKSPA
Chain of human RAR-related Orphan Receptor beta (RORb), RORB (gene 6096) (Q92753 whole entry, looked up, the tested form may be a part): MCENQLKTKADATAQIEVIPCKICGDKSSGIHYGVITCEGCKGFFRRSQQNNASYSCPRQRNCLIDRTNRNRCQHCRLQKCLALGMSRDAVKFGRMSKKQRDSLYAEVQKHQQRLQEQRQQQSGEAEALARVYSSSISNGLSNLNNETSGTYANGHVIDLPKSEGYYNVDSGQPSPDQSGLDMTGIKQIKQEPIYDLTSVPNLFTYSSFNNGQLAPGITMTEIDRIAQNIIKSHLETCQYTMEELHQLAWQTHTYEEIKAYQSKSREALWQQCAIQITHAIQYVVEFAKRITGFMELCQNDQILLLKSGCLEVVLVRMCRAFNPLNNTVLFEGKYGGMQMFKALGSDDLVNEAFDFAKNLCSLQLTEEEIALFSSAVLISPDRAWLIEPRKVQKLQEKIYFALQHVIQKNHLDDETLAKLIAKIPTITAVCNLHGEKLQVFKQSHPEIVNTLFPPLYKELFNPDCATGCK
Chain of human Retinoid X Receptor beta (RXRb), RXRB (gene 6257) (P28702 whole entry, looked up, the tested form may be a part): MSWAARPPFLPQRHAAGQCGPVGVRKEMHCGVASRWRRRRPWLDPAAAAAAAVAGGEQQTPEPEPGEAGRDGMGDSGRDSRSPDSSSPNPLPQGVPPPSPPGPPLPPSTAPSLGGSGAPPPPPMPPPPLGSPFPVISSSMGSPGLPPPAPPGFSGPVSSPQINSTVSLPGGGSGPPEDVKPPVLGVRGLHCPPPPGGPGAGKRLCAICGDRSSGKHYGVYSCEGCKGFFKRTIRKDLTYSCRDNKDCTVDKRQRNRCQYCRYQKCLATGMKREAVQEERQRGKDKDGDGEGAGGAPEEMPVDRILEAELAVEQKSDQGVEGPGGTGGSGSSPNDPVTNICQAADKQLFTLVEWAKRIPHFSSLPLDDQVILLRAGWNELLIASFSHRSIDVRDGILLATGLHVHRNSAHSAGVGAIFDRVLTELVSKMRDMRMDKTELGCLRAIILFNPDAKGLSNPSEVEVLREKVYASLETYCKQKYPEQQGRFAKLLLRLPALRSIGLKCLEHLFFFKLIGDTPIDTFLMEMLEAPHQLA
Chain of human Retinoic Acid Receptor beta (RARb), RARB (gene 5915) (P10826 whole entry, looked up, the tested form may be a part): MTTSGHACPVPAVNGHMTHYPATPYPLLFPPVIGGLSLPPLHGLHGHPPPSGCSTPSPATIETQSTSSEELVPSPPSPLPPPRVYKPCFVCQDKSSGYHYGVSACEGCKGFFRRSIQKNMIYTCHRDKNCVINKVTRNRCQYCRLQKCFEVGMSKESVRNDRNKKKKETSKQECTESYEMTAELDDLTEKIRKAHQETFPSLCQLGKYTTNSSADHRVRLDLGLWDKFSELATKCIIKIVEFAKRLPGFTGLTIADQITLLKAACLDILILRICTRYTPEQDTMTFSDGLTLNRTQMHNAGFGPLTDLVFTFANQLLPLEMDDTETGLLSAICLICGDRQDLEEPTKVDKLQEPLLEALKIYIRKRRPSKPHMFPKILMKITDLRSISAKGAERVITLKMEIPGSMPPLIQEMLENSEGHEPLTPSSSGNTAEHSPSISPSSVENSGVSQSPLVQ
Chain of human Peroxisome Proliferator-activated Receptor delta (PPARd), PPARD (gene 5467) (Q03181 whole entry, looked up, the tested form may be a part): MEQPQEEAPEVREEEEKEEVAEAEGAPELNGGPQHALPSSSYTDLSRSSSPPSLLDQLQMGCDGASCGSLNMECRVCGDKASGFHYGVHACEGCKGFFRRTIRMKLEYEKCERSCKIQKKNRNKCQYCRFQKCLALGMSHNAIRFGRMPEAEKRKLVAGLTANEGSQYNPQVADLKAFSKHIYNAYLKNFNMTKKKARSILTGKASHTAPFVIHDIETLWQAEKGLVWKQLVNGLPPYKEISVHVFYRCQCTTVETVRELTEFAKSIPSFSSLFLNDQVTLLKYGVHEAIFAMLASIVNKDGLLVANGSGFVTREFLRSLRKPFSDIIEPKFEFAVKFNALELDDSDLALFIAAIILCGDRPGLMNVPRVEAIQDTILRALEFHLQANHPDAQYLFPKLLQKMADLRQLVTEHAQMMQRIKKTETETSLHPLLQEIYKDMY

O=C(O)C(F)(F)C(F)(F)F
active: [14] 23 µM
inactive: [1] | [2] | [3] | [4] | [5] | [6] | [7] | [8] | [9] | [10] | [11] | [12] | [13] | [14] | [15] | [16]

FC(F)(F)C(F)(F)CNCC(F)(F)C(F)(F)F
not listed: [5] | [9] | [19] | [20]
inactive: all other assays above

O=S(=O)(OCCOC(F)(F)F)C(F)(F)F
not listed: [5] | [9] | [11] | [20]
inactive: all other assays above

FC(F)(F)C(F)(F)C(F)(F)C(F)(F)C(F)(F)C(F)(F)C(F)(F)I
not listed: [5] | [8] | [9] | [10] | [11] | [17]
inactive: all other assays above

O=C(O)C(F)(F)C(F)(F)C(F)(F)C(F)(F)C(F)(F)C(F)(F)C(F)(F)C(F)(F)C(F)(F)C(F)(F)C(F)(F)C(F)(F)C(F)(F)F
inactive: [1] | [3] | [4] | [19] | [5] | [7] | [8] | [17] | [9] | [20] | [10] | [18] | [11] | [12] | [13] | [14] | [15] | [16]
active: [1] 1.32 µM | [6] 1.29 µM and 252 nM

OCC(F)(F)C(F)(F)C(F)(F)F
not listed: [20]
inactive: all other assays above

O[Si](c1ccccc1)(c1ccccc1)c1ccccc1
active: [1] 30.1 µM | [6] 24.4 µM | [7] 44.4 µM | [8] 0.68 µM | [12] 6.83 µM | [14] 37.6 µM | [15] 11.9 µM | [16] 30.6 µM
inactive: [2] | [3] | [4] | [5] | [10] | [18] | [11] | [13]

C=CC(=O)OCC(F)(F)C(F)(F)C(F)(F)C(F)(F)C(F)(F)C(F)(F)C(F)(F)F
active: [6] 30 µM
not listed: [5] | [10] | [11] | [17] | [19] | [20]
inactive: all other assays above

O=C(Cl)C(F)(F)C(F)(F)C(F)(F)C(F)(F)C(F)(F)C(F)(F)C(F)(F)C(F)(F)F
inactive: [1] | [3] | [4] | [19] | [5] | [17] | [10] | [12] | [14] | [15]
active: [1] 42.9 µM and 30 µM | [2] 10.3 µM | [6] 44.9 µM and 53.1 µM and 54.2 µM | [7] 25.2 µM | [18] 25.7 µM | [13] 46.4 µM and 46.3 µM and 55 µM | [14] 49.7 µM | [15] 5.95 µM | [16] 49.4 µM and 51.1 µM and 52.5 µM

OCC(F)(F)C(F)(F)C(F)(F)C(F)(F)C(F)(F)C(F)(F)F
active: [4] 46.4 µM | [6] 52.3 µM and 30 µM
inactive: [1] | [2] | [4] | [5] | [8] | [20] | [18] | [11] | [12] | [13] | [14] | [15] | [16]

OCC(F)(F)C(F)(F)C(F)(F)C(F)(F)C(F)(F)C(F)F
not listed: [2] | [8] | [9] | [10] | [11] | [17] | [18]
inactive: all other assays above

O=C(O)C(F)(F)C(F)(F)C(F)(F)F
not listed: [5] | [8] | [17] | [18] | [19]
inactive: all other assays above

FC(F)(F)C(F)(F)C(F)(F)C(F)(F)C(F)(F)C(F)(F)CC1CO1 (stereo unspecified)
not listed: [3] | [8] | [18]
inactive: all other assays above

Reference: PubChem BioAssay (EPA / NIEHS)
